Tg IFNy HTS = T. gondii growth inhibition with IFN-gamma, primary screen, cell-based | Toxoplasma gondii growth in IFN-gamma-treated host cells; stronger effect = lower value | activity change, negative = inhibition, % (no concentration beside the values) | 3.8% of 69,000 active | AID 1259416, 2018; in the data active means activity change below about -70%, passing the limit was not always enough;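 further: host cells are HeLa cells infected with Toxoplasma gondii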
Active calls of the source: *; ! = not confirmed by another sample. Shown is part of a subset that was picked to be rich in hits.

SMILES	Tg IFNy HTS
Cc1nc(C)c(C(=O)N2CC(C(=O)N3CCCCCC3)C2)o1	-4.7
Cc1cccc(NC(=O)N2CCC(c3nc(CCNC(=O)C(C)C)cs3)CC2)c1	-25.7
Cc1ccc(C(=O)C2CC(=O)NC(N3CCOCC3)=N2)cc1 (stereo not drawn)	-49.9
CCOc1ccc(-c2nc(Cn3nnc(C(=O)Nc4cc(C)cc(C)c4)c3C)c(C)o2)cc1	-53.0
COc1cc(-c2n[nH]c(Cc3ccccc3)n2)nc(OC)n1	13.6
COc1ccc2nc(Cl)c(CNCc3ccccc3F)c(N3CCOCC3)c2c1	-99.4*
Cn1ncc2c(NCCCNc3cccnc3)nc(C(C)(C)C)nc21	10.6
COc1cccc(C)c1NC(=O)c1cccc(CN2CC[C@H](O)C2)c1	10.2
CCOC(=O)c1nc(Nc2ccc(CC)cc2)c2ccccc2n1	-38.1
O=S(=O)(c1ccc(-c2noc(CCc3c[nH]c4ccccc34)n2)cc1)N1CCCC1	-58.5
COc1ccc(F)c(CN(C)C(C)c2ccncc2)c1Cl (stereo not drawn)	11.5
CC(C)NC1CCc2c(ccc(=O)n2CC2CC2)C1 (stereo not drawn)	91.3
O=C(NCC1CC1)[C@@H]1CCS(=O)(=O)[C@H]2CN(c3ncccn3)C[C@@H]12	0.8
O=C1CCC(=O)N1CN(Cc1ccccc1)Cc1ccccc1	-42.5
CN(CCC1CCOCC1)C(=O)CCC(=O)NC1CCCCCCC1	5.7
CS(=O)(=O)c1cccc(CNc2nc(Nc3ccc4c(c3)CCC(=O)N4)ncc2C(F)(F)F)c1	-68.1
CC(=O)C(C)(C)OC(=O)NCCc1ccc(Cl)cc1	-76.5*
CCCCn1c(=O)c2c(nc3n2CCCN3CCc2ccccc2)n(C)c1=O	-97.2*
CCN(CC)c1nc(Nc2ccc(OC)cc2)nc(Nc2ccc(OC)cc2)n1	-97.5*
CCN1CCC2(CC1)OC(=O)C(C)=C2C(=O)NCc1ccccc1F	6.8
CCn1c(-c2cc(NC(=O)c3cccnc3)n[nH]2)cc2c(OC)cccc21	-47.9
CCOc1ccccc1NC(=O)c1nnn(Cc2nc(-c3ccccc3C)oc2C)c1C	36.1
Cc1ccccc1N(Cc1nc(-c2cccc(Cl)c2)oc1C)S(=O)(=O)c1cccs1	-34.9
CCCC(=O)Nc1ccc2c(c1)C(=O)N(C)C[C@@H](OC)[C@H](C)CN(C(=O)c1ccccn1)[C@H](C)CO2	3.8
CCN1C(=O)CCc2cc(NC(=O)c3ccc(C)cc3)ccc21	-16.1
SMILES	Tg IFNy HTS
Cc1noc(C2CCCN2Cc2cnc(-c3ccccc3C)s2)n1 (stereo not drawn)	-51.9
CCc1cccc(CC)c1NC(=O)COc1ccc2c(c1)OC(C)(C)C=C2	12.7
Cc1nc(C)n(CCC(=O)NC(C)c2cccs2)n1 (stereo not drawn)	6.5
O=c1c(O)cccc2cc(O)c(O)c(O)c12	12.1
COc1ccc(NC(=O)Cn2ncc3c(N4CCC(C)CC4)ncnc32)cc1	54.7
O=C(C1CCCCC1)N1CCc2c([nH]c3ccccc23)C1c1ccc(F)cc1 (stereo not drawn)	-75.3*
NC(=O)Cc1csc(NC(=O)C2CC(c3ccccc3Cl)=NO2)n1 (stereo not drawn)	-6.7
Cc1ccc(C2(O)CCN(Cc3cc4c(cc3Cl)OCO4)CC2)nc1	-1.0
CCNC(=O)c1ccc(-c2cccnc2OCC)s1	-17.8
CN1C(=O)CC(C(=O)N(CCO)Cc2cccs2)c2ccccc21 (stereo not drawn)	0.6
CNC(=O)C[C@H]1C[C@@H]2CN(C(=O)N3CCCC3)C[C@H]2O1	40.2
CCOc1ccccc1CN(C)Cc1cc(-c2ccncc2)no1	21.1
CCc1ccc(OCc2ccccc2C(=O)Nc2ccc3nc(C)cc(N)c3c2)cc1	-74.3*
O=C(NCc1cccc(F)c1)Nc1ccc(-c2nc(-c3ccccc3)co2)cc1	20.8
COC1CCN(S(=O)(=O)N2CC(c3ccccn3)C2)CC1	-3.7
CCNC(=O)c1nc(Nc2ccc(CC)cc2)c2ccccc2n1	-49.1
CN[C@H](C(=O)N[C@H](C(=O)N(C)[C@H](/C=C(\C)C(=O)O)C(C)C)C(C)(C)C)C(C)(C)c1ccccc1	-71.3*
OCCn1cc(-c2ccc3c(c2)CC/C3=N\O)c(-c2ccncc2)n1	-78.2*!
Cc1nc(-c2nc(C(=O)N(C)c3ccccc3)c3ccccn23)cn1C(C)C	26.7
CCc1ccccc1S(=O)(=O)N1CCc2nc(CNC(=O)C3CCC3)n(C)c2C1	-83.6*

Screening results (PubChem BioAssay)
